CF NFkB inh: inhibitors of cystic fibrosis induced NF-kB | KKLEB NF-kB-GFP reporter, PAF-induced, GFP fluorescence overnight | inhibition, % at 5 µM | 0.86% of 360,000 active | AID 588850;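 active = at least 50% inhibition at 5 µM, scaled per plate between neutral and stimulator controls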;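 note: PAF is a Pseudomonas aeruginosa culture filtrate used as stimulus; plate controls were PAF-stimulated DMSO wells for no effect and unstimulated DMSO wells for full effect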
HSP90 refold inh: blocks HSP90-mediated luciferase refolding in reticulocyte lysate; Rabbit reticulocyte lysate, luciferase refolding luminescence, 3 h; inhibition, % at 5.6 µM; 0.91% of 290,000 active; AID 1789;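 active = inhibition above the screen-wide mean plus 3 SD, computed separately per campaign, cut at about 16% in these data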;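 note: 0% = DMSO wells and 100% = 60 µM geldanamycin wells; inhibitors lower the luminescence because luciferase stays unfolded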
Mdm2 MdmX PPI: disrupts the human Mdm2-MdmX interaction; SaOS-2 split-luciferase Mdm2/MdmX complementation, luminescence; inhibition, % at 8 µM; 3% of 330,000 active; AID 485346; O15151+Q00987;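 active = inhibition of at least 50% at 8 µM in the primary screen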
Target sequence (O15151 whole entry, looked up): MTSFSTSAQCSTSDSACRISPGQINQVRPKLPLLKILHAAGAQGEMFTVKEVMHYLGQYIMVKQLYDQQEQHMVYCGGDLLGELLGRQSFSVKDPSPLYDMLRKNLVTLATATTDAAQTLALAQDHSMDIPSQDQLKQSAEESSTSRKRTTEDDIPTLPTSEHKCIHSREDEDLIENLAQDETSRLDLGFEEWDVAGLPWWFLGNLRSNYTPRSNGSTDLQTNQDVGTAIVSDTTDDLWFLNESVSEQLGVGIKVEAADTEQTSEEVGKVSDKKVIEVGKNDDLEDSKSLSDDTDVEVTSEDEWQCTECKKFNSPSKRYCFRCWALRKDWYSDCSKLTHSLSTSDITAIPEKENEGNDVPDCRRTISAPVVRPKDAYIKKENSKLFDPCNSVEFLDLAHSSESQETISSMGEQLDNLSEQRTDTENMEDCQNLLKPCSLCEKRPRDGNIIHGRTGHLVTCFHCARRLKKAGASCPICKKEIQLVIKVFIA
Target sequence (Q00987 whole entry, looked up): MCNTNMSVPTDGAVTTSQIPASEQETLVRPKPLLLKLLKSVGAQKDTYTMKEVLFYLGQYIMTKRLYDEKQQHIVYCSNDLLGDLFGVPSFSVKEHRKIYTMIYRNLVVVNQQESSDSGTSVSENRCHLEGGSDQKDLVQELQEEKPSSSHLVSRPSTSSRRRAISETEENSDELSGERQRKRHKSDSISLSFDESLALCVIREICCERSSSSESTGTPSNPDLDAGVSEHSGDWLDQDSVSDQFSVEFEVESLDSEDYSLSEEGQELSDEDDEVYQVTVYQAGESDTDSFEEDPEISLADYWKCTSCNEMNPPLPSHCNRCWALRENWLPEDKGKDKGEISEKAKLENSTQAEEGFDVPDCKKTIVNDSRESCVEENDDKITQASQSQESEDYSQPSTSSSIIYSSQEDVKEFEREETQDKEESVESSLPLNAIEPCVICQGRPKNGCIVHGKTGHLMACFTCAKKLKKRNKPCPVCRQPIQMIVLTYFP
LGR2 antag: blocks bursicon-induced cAMP signaling via Drosophila LGR2 | HEK293 LGR2, CRE-luciferase, bursicon-stimulated, 4 h | inhibition, % at 9.99 µM | 0.35% of 380,000 active;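 active = drop in luminescence signal, shown as inhibition above about 50% in the replicate tests, limit read from the data, passing the limit was not always enough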;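 note: agonist challenge used bursicon conditioned medium at about half maximal strength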
KKLEB tox: counter-screen for CF NF-kB inhibitors: cytotoxicity | KKLEB CF airway cells viability, ATPlite luminescence, overnight; active compounds read low; cells stimulated with P. aeruginosa culture filtrate | activity change (cytotoxicity), % at 5 µM | 0.36% of 360,000 active | AID 602141;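 active = corrected activity change at or below -50% at 5 µM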
Peg3 prom inh-1: Peg3 promoter activity inhibition; inhibition, % at 20 µM; 1.7% of 360,000 active; HeLa PEG-Prom luciferase reporter, luminescence, overnight;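 active = inhibition of at least 50% at 20 µM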
Mdm2-MdmX conf: confirmation of human Mdm2/MdmX interaction inhibitors. 55% of 10,000 active. AID 489028. Mdm2-MdmX binding, luminescent assay. shares compounds with Mdm2 MdmX PPI. inhibition, % at 8 µM
FLuc counter: full-length luciferase inhibition in Mdm2/MdmX counter-screen. inhibition, % at 8 µM. 77% of 6,200 active. shares compounds with Mdm2 MdmX PPI. SaOS-2 full-length luciferase counterscreen, luminescence;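 active = mean inhibition at 8 µM reaching about 37%, which flags the compound as non-specific, limit read from the data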;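 note: p53-null SaOS-2 cells with luciferase driven by a doxycycline-inducible promoter; compound on cells about two nights before reading with doxycycline added after day one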
Peg3 prom inh-2: Peg3 promoter inhibition confirmation | shares compounds with Peg3 prom inh-1 | HeLa PEG-Prom luciferase reporter, luminescence, overnight | inhibition, % at 20 µM | 84% of 1,300 active | AID 602417;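 active = at 20 µM dose, 40% or more inhibition averaged across four replicates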
CF NFkB conf: confirmation of cystic fibrosis induced NF-kB inhibitors; inhibition, % at 5 µM; 64% of 1,300 active; shares compounds with CF NFkB inh; KKLEB CF airway cells, PAF-induced NF-kB-GFP fluorescence, overnight;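 note: stimulus PAF is a Pseudomonas aeruginosa filtrate and not platelet activating factor; plate controls were DMSO wells with stimulus for no effect and unstimulated DMSO wells for full effect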
The depositor's hits bear a star; . = not tested or not shown; ! = not confirmed by another sample. Shown are actives, neighbours in structure and some others; about 3.6% of the full set was active somewhere. Cut-off read from the data, not from the text of the source, unless noted: active = inhibition above about 40%; inactive = the rest.

SMILES	CF NFkB inh	HSP90 refold inh	Mdm2 MdmX PPI	LGR2 antag	KKLEB tox	Peg3 prom inh-1	Mdm2-MdmX conf	FLuc counter	CF NFkB conf	others
Cc1ccc(S(=O)(=O)n2cc(-c3ccccc3)c3ccccc32)cc1	53*	.	63*	-22	-12	-8	57*	82*	78*
COc1ccc(-c2cc(C(=O)N3CCN(c4ncccn4)CC3)c3ccccc3n2)c(OC)c1	-17	-4	13	-13	-26	53*	.	.	.	Peg3 prom inh-2=45*
COc1cccc2sc(N3CCN(c4nc5ccccc5s4)CC3)nc12	56*	0	62*	.	-34	16	61*	81*	29
Oc1ccc(Br)cc1-c1nc2cnccn2c1NC1CCCC1	80*	2	79*	.	-26	12	57*	20	90*
CCOc1ccc(-c2cc(C(=O)N3CCN(C)CC3)c3ccccc3n2)cc1	13	5	-27	-17	-21	-167	.	.	.
CCN1CCN(Cc2ccc(NC(=O)c3ccc(C)c(NC(=O)N4CCNC4=O)c3)cc2C(F)(F)F)CC1	50*	-2	59*	-3	-1	0	40*!	83*	60*
O=C1C2C(c3ccccc3)CC=CC2[C@H](c2ccc3ccccc3c2)N1Cc1ccccc1 (stereo partly specified)	55*	.	57*	22	-33	15	30	.	43*
C[C@@H]1CN([C@@H](C)CO)C(=O)c2cc(NS(=O)(=O)c3cccs3)ccc2O[C@@H]1CN(C)S(C)(=O)=O	.	.	.	16	.	.	.	.	.
CO[C@@H]1CN(C)C(=O)c2cc(NC(=O)Nc3c(C)noc3C)ccc2OC[C@@H](C)N(CC2CC2)C[C@H]1C	.	.	.	-14	.	.	.	.	.
COc1ccccc1-c1cn(CC[C@H]2CC[C@@H](NC(=O)C3CCC3)[C@H](CO)O2)nn1	.	.	.	3	.	.	.	.	.
C[C@H]1CN([C@@H](C)CO)S(=O)(=O)c2ccc(-c3ccccc3)cc2O[C@H]1CN(C)C(=O)Nc1ccccc1F	.	.	.	3	.	.	.	.	.
CC1=C(C(=O)OCc2ccc3c(c2)OCO3)C(c2ccc(O)c([N+](=O)[O-])c2)NC(=O)N1 (stereo unspecified)	69*	0	51*	-2	-8	3	35	.	76*
O=C(C[C@H]1C[C@H]2c3cc(NC(=O)Nc4ccc(C(F)(F)F)cc4)ccc3O[C@H]2[C@@H](CO)O1)NCc1ccc2c(c1)OCO2	.	.	.	6	.	.	.	.	.
O=C(O)C[C@@H]1C[C@H]2c3cc(NC(=O)CC4CC4)ccc3O[C@H]2[C@@H](CO)O1	.	.	.	-7	.	.	.	.	.
Cc1cc(N/N=C/c2cccc([N+](=O)[O-])c2)nc(-n2nc(C)cc2C)n1	-14	0	15	-7	12	9	.	.	.
COc1ccccc1/C=C/C(=O)c1c2c(c(C)[nH]c1=O)CCCC2	54*	-2	85*	56*	-5	98*	99*	56*	51*
C[C@H]1CN([C@@H](C)CO)C(=O)c2cccc(NC(=O)c3ccc(-c4nccs4)cc3)c2O[C@@H]1CN(C)S(=O)(=O)c1ccc(Cl)cc1	.	.	.	-8	.	.	.	.	.
O=C(N/N=C/c1ccccc1)c1[nH]c2ccc(Br)cc2c1-c1ccccc1	61*	5	63*	-11	-34	-1	67*	83*	85*
CN1CCN(c2cc(=O)n(C3CCCCC3)c(=O)[nH]2)CC1	15	3	-7	.	-5	4	.	.	.
Cc1ccnc(NC(=O)CCCOc2cc(=O)n(C)c3ccccc23)c1	71*	-1	75*	25	9	92*	84*	117*	76*
CN(C)CCCNC(=O)C[C@@H]1CC[C@@H](NS(=O)(=O)c2ccccc2)[C@H](CO)O1	.	.	.	6	.	.	.	.	.
Cc1ccc(NCCCn2cnc(C(=O)Nc3ccc(C)c(C)c3)n2)cc1C	-1	.	.	3	14	-5	.	.	.
CCCn1nc(C(=O)Nc2nc(-c3ccccn3)cs2)c2ccccc2c1=O	-20	.	62*	.	1	70*	50*	53*	.	Peg3 prom inh-2=62*
CCC(=O)N1C[C@H]2[C@@H](c3ccccc31)[C@@H](CO)N2C(=O)Nc1ccccc1F	.	.	.	18	.	.	.	.	.
O=C(c1c[nH]c2ccccc12)C(Cl)c1ccccc1 (stereo unspecified)	63*	1	79*	21	-33	10	69*	52*	42*
SMILES	CF NFkB inh	HSP90 refold inh	Mdm2 MdmX PPI	LGR2 antag	KKLEB tox	Peg3 prom inh-1	Mdm2-MdmX conf	FLuc counter	CF NFkB conf	others
C[C@@H]1CN([C@@H](C)CO)C(=O)c2cccc(NC(=O)Nc3ccc4c(c3)OCO4)c2O[C@H]1CN(C)C(=O)Nc1ccc(F)cc1	.	.	.	1	.	.	.	.	.
CNCC[C@@H](Oc1ccc(C(F)(F)F)cc1)c1ccccc1	14	.	50*	-2	-21	74*	28	.	.	Peg3 prom inh-2=69*
CS(=O)(=O)c1ccc2nc(NC(=O)CCS(=O)(=O)c3ccccc3)sc2c1	75*	-4	78*	22	0	71*	73*	84*	64*	Peg3 prom inh-2=47*
COc1cccc(NC(=O)c2nc(S(C)(=O)=O)ncc2Cl)c1	88*	-3	96*	1	-37	108*	83*	60*	61*	Peg3 prom inh-2=98*
CCCc1nc2oc3c(Cl)ncnc3c2c2c1CCCC2	6	-2	100*	-3	-8	99*	12	.	.	Peg3 prom inh-2=34
CCOc1ccccc1N1CCN(C(=O)c2cc(-c3cc(OC)ccc3OC)nc3ccccc23)CC1	65*	2	73*	25	-6	44	46*	62*	63*
CC(C)OC(=O)N(C)C[C@H]1OCc2ccccc2-c2ccccc2C(=O)N([C@H](C)CO)C[C@H]1C	.	.	.	-8	.	.	.	.	.
CCN1CCN(Cc2ccc(NC(=O)c3ccc(C)c(NC(=O)c4cc(-c5ccc(Br)cc5)n[nH]4)c3)cc2C(F)(F)F)CC1	51*	.	99*	3	-25	41	35	41*	67*
CO[C@@H]1CN(C)C(=O)c2ccc(NC(=O)Nc3cc(F)ccc3F)cc2OC[C@H](C)N(C)C[C@@H]1C	.	.	.	13	.	.	.	.	.
COC(=O)c1ccc(Nc2cc(C)nc3ccc(C)cc23)cc1	-9	4	100*	74*	-7	56*	66*	52*	.	Peg3 prom inh-2=89*
O=C(Nc1ccc(F)cc1)Nc1nnc(COc2ccccc2F)s1	58*	-3	91*	28	-24	45	82*	44*	44*
